Experimental data published in PubChem BioAssay (NCATS).
Results filed as inconclusive are left out. Activity calls are given as the source filed them. The call rests on the fitted dose curve; in most records, active means well fitted inhibition curve with a large enough effect; inconclusive means small, poorly fitted or top-dose-only effect; inactive means flat fitted curve, though single readings scatter.

Biological target: Calcium and integrin-binding protein 1 (Homo sapiens) (UniProt Q99828)
Sequence (Q99828 whole entry, looked up): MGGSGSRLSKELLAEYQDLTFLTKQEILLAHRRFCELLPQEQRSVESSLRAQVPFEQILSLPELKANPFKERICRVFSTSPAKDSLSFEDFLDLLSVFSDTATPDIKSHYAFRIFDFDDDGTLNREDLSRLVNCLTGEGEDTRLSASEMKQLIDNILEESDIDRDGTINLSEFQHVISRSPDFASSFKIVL
Test: Primary qHTS for Identification of Calcium Integrin Binding Protein 1 (CIB1) Competitor (AID 1508620);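 further: GST tagged CIB1 binding a fluorescein labelled alphaIIb integrin peptide tracer; top concentration of the series differs between compounds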
Settings: CIB1-GST / FITC-alphaIIb peptide fluorescence polarization; series mostly up to 114 µM; activity change, negative = inhibition: at the top concentration
In short: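 Fluorescence polarization competition: CIB1-GST (1 uM final) preincubated with compound 15 min at room temperature, then FITC-labeled alphaIIb peptide (100 nM final) added for another 15 min. Polarization read at Ex 480/Em 540.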
On the % scale 0 is the no-effect control and ±100 the full control effect.

SMILES | activity change, negative = inhibition | outcome
Cc1ccc2nc(NC3=NC(c4[nH]ncc4Cl)C4=C(CCCC4=O)N3)oc2c1 (stereo not given) | -11.8% (inactive) | 
Cc1[nH]c2ccccc2c1P(=S)(c1ccccc1)c1ccccc1 | -3.73% (inactive) | 
CCOc1ccc(CCNC(=O)c2cc3ccncc3n2Cc2cccc(C)n2)cc1OCC | 0.567% (inactive) | 
Oc1cccc2cc(N3CCNCC3)cnc12 | -9.6% (inactive) | 
O=C1CCCC2=C1C(c1[nH]ncc1Cl)N=C(Nc1nc3ccc(F)cc3o1)N2 (stereo not given) | -6.52% (inactive) | 
O=S(=O)(Nc1ccccc1)c1ccc(NCc2ccc(Br)cc2O)cc1 | -7.07% (inactive) | 
CCc1nn2c(=O)cc(N3CCN(C)CC3)nc2s1 | -4.59% (inactive) | 
O=C(Nc1ncc(Cc2ccc(C(F)(F)F)cc2)s1)c1cnc(-c2ccccc2)o1 | -5.08% (inactive) | 
CCOc1ccc(CCNC(=O)c2ccc(Oc3ccccc3)cc2)cc1OCC | 0.211% (inactive) | 
Cc1cc(C)c(OP(=O)(OCc2c(-c3ccccc3)no[n+]2[O-])Oc2c(C)cc(C)cc2C)c(C)c1 | -0.176% (inactive) | 
CCOc1ccc(CCNC(=O)c2cc3ccccc3n2CCN2CCOCC2)cc1OCC | 0.329% (inactive) | 
C[n+]1cc(P(=S)(c2ccccc2)c2ccccc2)n2ccccc21 | -2.37% (inactive) | 
COc1cccc(CNc2ccc(C(=O)Nc3nccs3)cc2)c1O | -3.52% (inactive) | 
O=S(=O)(Nc1cccc2ccncc12)c1ccc(NCc2cccc(Cl)c2O)cc1 | 0.908% (inactive) | 
Cc1ccccc1C(=O)N1CCc2cc(N3CCC(NC(=O)Cc4ccccc4)C3)ccc21 (stereo not given) | -8.34% (inactive) | 
CCc1nn2c(=O)c(C)c(N3CCNCC3)nc2s1 | -4.71% (inactive) | 
CCOc1ccc(CCNC(=O)c2cc3sccc3n2CCN(C)C)cc1OCC | -3.54% (inactive) | 
CCCc1ccc(NC(=O)c2ccc3c(c2)NC(=O)CS3)cc1 | 1.2% (inactive) | 
CCOc1ccc(CCNC(=O)c2cc3ccccc3n2Cc2cccc(C)n2)cc1OCC | 3.2% (inactive) | 
CN1CCN(c2cnc3c(O)ccc(C(=O)O)c3c2)CC1 | -5.74% (inactive) | 

SMILES | activity change, negative = inhibition | outcome
COC(=O)c1nc(-c2cccc3ccccc23)oc1OC | 2.53% (inactive) | 
Cc1nc2ccccn2c1P(=S)(c1ccccc1)c1ccccc1 | 0.334% (inactive) | 
CCOc1ccc(CCNC(=O)c2cc3sccc3n2Cc2ccc(F)cc2F)cc1OCC | 1.8% (inactive) | 
CCOc1ccc(CCNC(=O)c2ccc(C(=O)c3ccccc3)cc2)cc1OCC | 0.0498% (inactive) | 
CCOc1ccc(CCNC(=O)c2cc3ccncc3n2Cc2cccc(C)c2)cc1OCC | -11.1% (inactive) | 
Cc1nn2c(=O)cc(N3CCNCC3)nc2s1 | 5.27% (inactive) | 
S=P(c1ccccc1)(c1ccccc1)c1cnc2ccccn12 | -0.179% (inactive) | 
COc1cccc(CNc2ccc(S(=O)(=O)Nc3nc(C)c(C)s3)cc2)c1O | -23.1% (inactive) | 
S=P(c1ccccc1)(c1ccccc1)c1c(-c2ccccc2)[nH]c2ccccc12 | -1.4% (inactive) | 
O=S(=O)(Nc1ccc(-c2ccccc2)cc1)c1ccc(NCc2cccc(Cl)c2O)cc1 | -1.82% (inactive) | 
CCOc1ccc(CCNC(=O)c2cc3cccnc3n2Cc2cccc(C)c2)cc1OCC | -0.53% (inactive) | 
CCOc1ccc(CCNC(=O)c2cc3cnccc3n2Cc2cccc(C)n2)cc1OCC | -4.17% (inactive) | 
N#Cc1nc(-c2cccc3ccccc23)oc1NCc1ccccc1 | 3.92% (inactive) | 
COc1cccc(CNc2ccc(S(=O)(=O)Nc3ccc4ccccc4c3)cc2)c1O | -1.53% (inactive) | 
Cc1cc(-c2nnc3n2CCCCC3)c(C)n1-c1ccc(C(C)(C)C)cc1 | 2.97% (inactive) | 
Cc1cccc(-n2cnc3cc(C(=O)N4CCCC(C)C4)ccc32)c1 (stereo not given) | -2.29% (inactive) | 
N#Cc1ccc(NC(=O)Nc2nnc(-c3ccncc3)s2)cc1C(F)(F)F | 5.87% (inactive) | 
Cn1cc(Cl)c(C2N=C(Nc3nc4ccccc4o3)NC3=C2C(=O)CCC3)n1 (stereo not given) | -18.4% (inactive) | 
CCOc1ccc(CCNC(=O)c2ccccc2)cc1OCC | -3.67% (inactive) | 
Cc1c(P(=S)(c2ccccc2)c2ccccc2)[n+]2ccccc2n1C |  | inactive
